Laboratory results reported in PubChem BioAssay (Tox21).
A number with no mark means an inactive call. Active and inactive are the calls of the source. Calls follow the shape of the dose curve; as a rule, active = well fitted curve in the direction sought with a large enough effect in the repeat runs; inconclusive = weak or mixed curves; inactive = flat fitted curve, though single readings scatter.

Assay: qHTS assay to test for compound auto fluorescence at 535 nm (green) in HEK293 cells (AID 720680)
Details: green autofluorescence 485/535 nm; series mostly up to 91.3 µM
Description: U.S. Tox21 Program National Center for Advancing Translational Sciences [NCATS] NIH Chemical Genomics Center [NCGC] U.S. Environmental Protection Agency [EPA] National Institutes of Environmental Health Sciences [NIEHS] National Toxicology Program [NTP] U.S. Food and Drug Administration [FDA] Tox21 Assay Overview: Compound auto fluorescence often interferes with screening of the compound library against various biological targets and signaling pathways. Some of these compounds may have fluorophoric properties. Such properties may interfere with the assay outputs resulting in false positives and/or negatives. To decrease such complications and ensure the compound activities are relevant in terms of biological response, the Tox21 10K compound library was screened for auto fluorescence. From the fluorophores used as reporter signals in our screening assays, the auto fluorescence equivalencies of compounds against three fluorophores have been evaluated: Triamterene, Fluorescein and Rose Bengal sodium for blue, green and red fluorescence, respectively. The fluorescence intensities were measured using Excitation/Emission wavelengths at 405/460nm, 485/535nm and 540/590nm for blue, green and red labels, respectively. This assay includes the green fluorescence data.
Tox21 Assay Protocol Summary: 2,000 HEK293 cells in 5 uL of culture medium containing 10% dialyzed FBS per well were dispensed into black wall/clear bottom 1536-well plates using a Multidrop Combi Dispenser (Thermo Scientific). The assay plates were incubated for 4-5 hr at 37C to allow cell attachment to the well bottom, followed by the transfer of 23 nL compound or DMSO vehicle by a pintool work station (Kalypsys, San Diego, CA). After the assay plates were incubated overnight at 37C and 5% CO2, fluorescence intensities in the assay plates were measured by an Envision (PerkinElmer, Shelton, CT) plate reader using three labels for measuring blue, green and red fluorescence at […] 460, 535 and 590nm respectively.
% is scaled to controls: 0 for no effect and ±100 for the full control effect.

SMILES | outcome | fluorescence, % of fluorescein
CCC1(C)NC(=O)NC1=O (stereo not given) | inactive | 
c1ccc(CN(CC2=NCCN2)c2ccccc2)cc1 | inactive | 
CCN(CC)CCOc1ccc(Cc2ccccc2)cc1 | inactive | 
Cc1cc2nc(N)sc2cc1C | inactive | 
CC(C)(C)C1CCCCC1=O (stereo not given) | inactive | 
CN(CCCN1c2ccccc2CCc2ccccc21)CC(=O)c1ccc(Cl)cc1 | inactive | 
CCCCN1C[C@H](O)[C@@H](O)[C@H](O)[C@H]1CO | inactive | 
O=C(O)[C@@H](O)[C@H](O)[C@H](O)[C@@H](O)C(=O)O | inactive | 
CCCc1c2oc(C(=O)O)cc(=O)c2cc2c(=O)cc(C(=O)O)n(CC)c12 | inactive | 
C=C(C)C(=O)OCCOP(=O)(O)O | inactive | 
C[C@@H](N)C(=O)O | inactive | 
CN1CCN(c2c(F)cc3c(=O)c(C(=O)O)cn4c3c2SCC4)CC1 | inactive | 
CC(=O)Nc1ccc(C)c(Cl)c1 | inactive | 
CCCOCCC | inactive | 
CCN(CC)CC1CCCCN1CC(=O)N1c2ccccc2C(=O)Nc2cccnc21 (stereo not given) | inactive | 
CCCCNCCCC | inactive | 
Cc1ccsc1C(=CCCN1CCC[C@@H](C(=O)O)C1)c1sccc1C | inactive | 
O=C(C(Cl)Cl)N1CCOC12CCCCC2 | inactive | 
CC1(O)CSC(C)(O)CS1 (stereo not given) | inactive | 
Cc1c(N)cccc1N | inactive | 

SMILES | outcome | fluorescence, % of fluorescein
FC(F)(F)C(Cl)(Cl)Cl | inactive | 
CC(=O)N[C@@H](CC(C)C)C(=O)O | inactive | 
C=O | inactive | 
Oc1ccccc1C=NCc1ccccc1 | inactive | 
CCOC(=O)[C@H](CCc1ccccc1)N[C@@H](C)C(=O)N1Cc2cc(OC)c(OC)cc2C[C@H]1C(=O)O | inactive | 
NNS(=O)(=O)c1ccc(Oc2ccc(S(=O)(=O)NN)cc2)cc1 | inactive | 
CCCCCCCCCCCCCCCCOP(=O)([O-])OCC[N+](C)(C)C | inactive | 
CN(CC1(C)CCCO1)S(=O)(=O)c1ccc(Cl)c(S(N)(=O)=O)c1 (stereo not given) | inactive | 
CC(C)(C)c1cccc(O)c1 | inactive | 
CC(=O)N(CC(O)CN(C(C)=O)c1c(I)c(C(=O)NCC(O)CO)c(I)c(C(=O)NCC(O)CO)c1I)c1c(I)c(C(=O)NCC(O)CO)c(I)c(C(=O)NCC(O)CO)c1I (stereo not given) |  | -0.0222% [at 18.6 µM]
NC(Cc1ccc(F)cc1)C(=O)O (stereo not given) |  | 0.0426% [at 3.72 µM]
CCCCCCCCOC(=O)CCCCCCCCC(=O)OCCCCCCCC | inactive | 
CCCCOc1cc(C(=O)NCCN(CC)CC)c2ccccc2n1 |  | 0.0154% [at 18.6 µM]
CC1=C2[C@H](/C=C(\C)C(=O)O)CC[C@@H](C)[C@H]2CC1 | inactive | 
O=C1C=CC(=O)O1 | inactive | 
CCCC1CCC(=O)O1 (stereo not given) | inactive | 
Cc1ccccc1C(=O)Nc1ccc(C(=O)N2CCCC(O)c3cc(Cl)ccc32)c(C)c1 (stereo not given) | inactive | 
Cc1nc(-c2ccccn2)ncc1C(=O)Nn1cc(C)c2cc(F)ccc21 | inactive | 
CC1(C)O[C@@H]2C[C@H]3[C@@H]4CCC5=CC(=O)CC[C@]5(C)[C@@]4(F)[C@@H](O)C[C@]3(C)[C@]2(C(=O)CCl)O1 |  | -0.0811% [at 18.6 µM]
C[C@@H]1CN(c2c(F)c(N)c3c(=O)c(C(=O)O)cn(C4CC4)c3c2F)C[C@H](C)N1 | inactive | 
